Bioassay records: PubChem BioAssay, several laboratories
This is a sample that favours compounds with a hit; in the whole collection about 1.2% have one here.
DTT redox prof = compounds producing H2O2 with reducing agent – biochemical, NIH compound library profiling, artefact control for MLSCN library redox annotation, primary screen. DTT-dependent redox cycling H2O2, phenol red/HRP absorbance; 100% = 100 µM peroxide control, 0% = buffer. activation, % at 10 µM. hit rate 0.03% among 200,000;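 active = activation of at least 50% relative to the plate's high and low controls in the primary single-dose screen; inactive = activation below 50%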;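 also: compound incubated with DTT at 0.8 mM final as the reducing agent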
p97 inhibitor = inhibitors of human p97 ATPase, primary screen, biochemical; recombinant p97 ATPase, Kinase-Glo ATP luminescence, 3 h; inhibition, % at 8 µM; hit rate 0.42% among 220,000; in the data active = inhibition above about 15%;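 also: 0% = DMSO vehicle and 100% = wells lacking enzyme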
FAS-TE inh = FAS thioesterase domain inhibitors, primary screen, biochemical, fluorescence intensity, uHTS; AID 602261, 2012; inhibition, % at 15 µM; Fatty acid synthase (Homo sapiens), P49327; recombinant FAS-TE, OMFH fluorogenic substrate, fluorescence endpoint; hit rate 0.67% among 360,000;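 active = compounds whose normalised, plate-corrected inhibition of enzyme fluorescence in the single-dose primary screen is 50% or more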;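 also: 0% = DMSO with enzyme and 100% = substrate without enzyme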
PKD1 kinase inh = inhibitors of human PKD1 kinase, biochemical, fluorescence polarization; Serine/threonine-protein kinase D1 (Homo sapiens), Q15139; PKD1 kinase fluorescence polarization assay; inhibition, % (no concentration beside the values); hit rate 0.056% among 200,000; AID 797, 2007; in the data active = inhibition above about 50%
UBC9 SUMO inh = inhibitors of in vitro SUMOylation cascade, primary screen, biochemical, HTRF, uHTS; HTRF SUMOylation assay, SAE1/SAE2 + UBC9; inhibition, % at 35 µM; hit rate 0.36% among 290,000; in the data active = inhibition above about 50%, passing the limit was not always enough
Furin inh = human furin inhibitors, primary screen, biochemical, fluorescence intensity; inhibition, % at 20 µM or 30 µM; AID 463115, 2010; purified furin, fluorogenic substrate cleavage; hit rate 0.061% among 220,000; P09958; in the data active = inhibition above about 25%
Target sequence (P09958 108-714 limits assumed): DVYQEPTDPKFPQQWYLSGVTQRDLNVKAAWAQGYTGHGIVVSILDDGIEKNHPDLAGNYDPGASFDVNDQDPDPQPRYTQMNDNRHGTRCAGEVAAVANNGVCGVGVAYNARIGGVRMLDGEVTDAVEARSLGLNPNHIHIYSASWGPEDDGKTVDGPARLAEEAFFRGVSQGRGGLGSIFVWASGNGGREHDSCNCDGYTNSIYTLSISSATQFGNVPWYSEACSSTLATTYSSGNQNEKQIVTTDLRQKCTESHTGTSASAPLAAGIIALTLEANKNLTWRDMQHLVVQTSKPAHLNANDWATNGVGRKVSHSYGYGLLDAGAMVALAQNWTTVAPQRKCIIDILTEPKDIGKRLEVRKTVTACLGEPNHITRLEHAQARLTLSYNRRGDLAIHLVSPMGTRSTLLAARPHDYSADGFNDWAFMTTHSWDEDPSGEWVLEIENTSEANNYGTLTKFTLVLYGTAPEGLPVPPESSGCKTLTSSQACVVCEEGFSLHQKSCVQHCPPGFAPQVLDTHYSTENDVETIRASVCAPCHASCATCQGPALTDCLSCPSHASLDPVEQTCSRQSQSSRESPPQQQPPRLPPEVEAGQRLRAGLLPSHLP
p97 confirm = p97 ATPase inhibitors, retest, confirmation, biochemical; AID 1517, 2009; inhibition, % at 8 µM; shares compounds with p97 inhibitor; hit rate 44% among 760; recombinant p97 ATPase, Kinase-Glo ATP luminescence;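 active = percent inhibition of p97 ATPase above a set limit, the primary screen's mean plus 3 SD, cut at about 15% in these data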;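 also: 0% = DMSO wells and 100% = wells lacking p97 protein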
Starred values were filed as active, the others as inactive; nt = no result shown.

SMILES | DTT redox prof | p97 inhibitor | FAS-TE inh | PKD1 kinase inh | UBC9 SUMO inh | Furin inh | p97 confirm
NC(N)=Nc1cc2ccccc2c2ccccc12 | nt | 15* | nt | nt | 86* | 1 | 10
O=C(NCCCCc1ccccc1)C12CN(Cc3ccccc3)CC1C(c1cccc([N+](=O)[O-])c1)=NO2 (configuration not stated) | -3 | 0 | 39 | -4 | -8 | -10 | nt
Cc1ccc(SC/C(O)=C(\C#N)c2nc3ccccc3s2)cc1 | -1 | 21* | 4 | 5 | 20 | -7 | 39*
COc1ccccc1N1CCCSC1=Nc1ccccc1 | nt | nt | -4 | nt | nt | nt | nt
Cn1cc(C(=O)CCl)c2ccccc21 | -1 | 40* | -5 | -1 | 1 | -35 | 47*
Cc1ccc2nc(/C(C#N)=C\c3ccc([N+](=O)[O-])o3)[nH]c2c1 | -8 | 16* | 8 | -12 | 4 | -16 | 32*
Cn1nc(-c2ccccn2)nc2c(=O)n(C)c(=O)nc1-2 | nt | 34* | -1 | nt | 102* | -18 | 33*
Cc1ccc(-c2cc(NC(=O)CCl)n(-c3ccccc3)n2)cc1 | 0 | 24* | 10 | -4 | -4 | -10 | 25*
Cc1cc(NC(=O)CN2C(=O)NC(C)(c3ccc(Cl)cc3Cl)C2=O)no1 (configuration not stated) | nt | nt | -7 | nt | nt | nt | nt
O=[N+]([O-])c1ccc2nc(NN=Cc3ccc(O)cc3)sc2c1 | nt | nt | 9 | nt | nt | nt | nt
Cc1ccc(-c2nnc(NCc3nc4ccccc4[nH]3)c3ccccc23)cc1S(=O)(=O)N1CCOCC1 | 0 | 15* | 35 | 4 | -53 | -17 | 12
COc1ccc2ccc3c(c2c1)N=C[C@]1(O3)N(C)c2ccccc2C1(C)C | 2 | 24* | 17 | 19 | 89 | -9 | 2
Oc1ccc2ccccc2c1C=NCc1cn2ccsc2n1 | 3 | 40* | -4 | 2 | 68 | -23 | 7
O=[N+]([O-])c1ccccc1NC(=S)N/N=C/c1ccc(O)c(O)c1 | 0 | 19* | 4 | 10 | 6 | -3 | 22*
Cc1cccc(C(=O)NCC(=O)NCC2COc3ccccc3O2)c1 (configuration not stated) | nt | nt | -7 | nt | nt | nt | nt
CN=C(N)NC(=O)Nc1c(C)cccc1C | nt | 15* | -1 | nt | 6 | -33 | 7
CCN1C(=O)[C@H]2[C@@H](c3ccc(-c4ccccc4)cc3)N[C@@](Cc3ccccc3)(C(=O)OC)[C@H]2C1=O | nt | nt | 37 | nt | nt | nt | nt
CS(=O)(=O)N(CC(=O)NCCc1ccccc1)c1cccc([N+](=O)[O-])c1 | 0 | 18* | 7 | 0 | 23 | -8 | 5
CCOc1ccc(NC(=O)C(=O)NCCN2CCN(S(=O)(=O)c3ccc(C)cc3)CC2)cc1 | nt | nt | 2 | nt | 22 | nt | nt
CCOC(=O)c1c(NC(=O)C2C3C=CC(C3)C2C(=O)O)sc2c1CC(C)CC2 (configuration not stated) | 0 | -7 | 0 | 2 | 21 | -5 | nt
Cn1nnc2cc(C(=O)N3CCSCC3)ccc21 | 2 | 17* | -5 | -2 | -10 | 4 | 7
Cc1ccc(C)c(Nc2nc3c(S(=O)(=O)c4ccccc4)nnn3c3ccccc23)c1 | 1 | 2 | 5 | -6 | 10 | -16 | nt
CCc1ccc(C2=Nn3c(nnc3-c3cccs3)SC2)cc1 | 0 | 19* | 17 | -1 | 0 | -21 | 4
CCN1C(=O)[C@H]2[C@@H](c3ccc(C)cc3)N3C(=O)N(c4ccc(OC)cc4)C(=O)[C@@]3(CC)[C@H]2C1=O | nt | nt | -8 | nt | nt | nt | nt
COc1ccc([N+](=O)[O-])cc1NC(=O)C(C)c1ccccc1 (configuration not stated) | 0 | 4 | 45 | -5 | -20 | -11 | nt
SMILES | DTT redox prof | p97 inhibitor | FAS-TE inh | PKD1 kinase inh | UBC9 SUMO inh | Furin inh | p97 confirm
COc1ccc(S(=O)(=O)N(C)C[C@H]2OCCCC[C@H](C)Oc3ccc(NC(=O)Nc4ccc(F)cc4)cc3C(=O)N([C@H](C)CO)C[C@H]2C)cc1 | nt | nt | 32 | nt | nt | nt | nt
Cc1cc(C)c(NC(=O)CN(C)C(=O)CCN2C(=O)C3CCCCC3C2=O)c(C)c1 (configuration not stated) | nt | nt | -6 | nt | nt | nt | nt
COc1cccc(-n2c(SCc3cc(=O)oc4cc(O)c(O)cc34)nc3ccccc3c2=O)c1 | 1 | 40* | 25 | 4 | 79* | 2 | 40*
COc1cccc(NC(=O)C2(C)CCN2CCc2ccccc2)c1 (configuration not stated) | nt | nt | 16 | nt | nt | nt | nt
CCCN1C[C@H](CSC)C[C@@H]2c3cccc4[nH]cc(c34)C[C@H]21 | 0 | 3 | -5 | -3 | 25 | -11 | nt
CCOC(=O)C1Cc2ccccc2CN1 (configuration not stated) | 1 | 15* | -10 | -7 | -1 | -20 | 6
CCOC(=O)[C@]12CCCC=C1N(Cc1ccc(Cl)cc1Cl)C(=O)[C@H](CC(=O)NCC13CC4CC(CC(C4)C1)C3)C2 | nt | nt | 15 | nt | nt | nt | nt
CCc1nc2c(OCCOc3ccc(F)cc3)cccn2c1N(C)C(=O)C(C)C | nt | nt | -6 | nt | nt | nt | nt
COc1ccc([N+](=O)[O-])c(S(=O)(=O)c2ccccc2)n1 | nt | 15* | 0 | nt | -7 | -15 | 17*
CC12CCC(C)(c3nc4ccccc4nc31)C2(C)C | -1 | 0 | -5 | -1 | 4 | -11 | nt
CC#CC#Cc1cccc(=O)o1 | nt | 29* | -6 | nt | 19 | -16 | 23*
COc1ccc(NC(=O)C(Cl)=C(Cl)Cl)cn1 | -1 | 28* | -4 | -7 | 5 | -8 | 35*
O=C(CCl)Nc1cc(-c2ccccc2)nn1-c1ccccc1 | -2 | 20* | 1 | 4 | 10 | -4 | 32*
Nc1ccc(N2CCCCC2)c2nonc12 | -1 | 44* | -10 | -2 | 102 | -26 | 10
Cc1occc1-c1nnc(SCC(=O)c2c[nH]c3ccccc23)n1C | 0 | 18* | -7 | -3 | 16 | -15 | 29*
Cn1c(C(=O)NCc2ccccn2)cc2c(=O)n(C)c3ccccc3c21 | 0 | 25* | -7 | -12 | 4 | -22 | 5
Nc1nnc(CC(=O)N/N=C/c2cccc([N+](=O)[O-])c2)s1 | -4 | 1 | 5 | -3 | 7 | -17 | nt
O=C(CN1C(=O)NC2(CCCc3ccccc32)C1=O)NC1CCCCC1 (configuration not stated) | nt | nt | -6 | nt | nt | nt | nt
CC[C@@H]1C(c2cccc(C)c2)=NN(c2ccccc2)[C@H]1C(=O)N1CCOC1=O | nt | nt | 16 | nt | nt | nt | nt
S=c1[nH]nc(C2CC2)n1Cc1ccccc1 | -4 | 50* | -7 | -1 | 12 | -9 | 9
Cc1cccc2c(=O)n(C(=O)c3ccccc3)c(N)nc12 | nt | nt | 0 | nt | nt | nt | nt
C[C@@H]1CN([C@@H](C)CO)C(=O)c2cc(NC(=O)Nc3cccc4ccccc34)ccc2O[C@@H](C)CCCCO[C@H]1CN(C)C(=O)c1ccccc1 | nt | nt | 11 | nt | nt | nt | nt
CC(=O)c1cccc(N(C(=O)CNC(=O)c2cccs2)C(C(=O)NCC2CCCO2)c2ccccc2)c1 (configuration not stated) | nt | nt | -2 | nt | 10 | nt | nt
O=C(Cc1ccc(NC(=O)C2CCCN(C(=O)C3CCC3)C2)cc1)Nc1cccc(C(=O)N2CCCC2)c1 (configuration not stated) | nt | nt | -8 | nt | nt | nt | nt
COc1ccc(S(=O)(=O)Nc2nccs2)cc1OC | -10 | 17* | -2 | 9 | -10 | -4 | 7
